Source: PubChem
Shown are actives, neighbours in structure and some others; about 3.5% of the full set was active somewhere.
MITF inh: blocks human microphthalmia-associated transcription factor; O75030; AlphaScreen MITF homodimerization, bead proximity signal; inhibition, % at 2.6 µM; 650,000 compounds, 0.91% hits; in the data active = inhibition above about 50%
GPR151 ag: activates the human receptor GPR151; PathHunter beta-arrestin GPR151 cells, luminescence; activation, % at 11.2 µM; 650,000 compounds, 1% hits; in the data active = activation above about 4.9%
TEAD-YAP inh: TEAD-YAP interaction inhibition. HEK-TIYL cells, TEAD-Gal4/YAP UAS-luciferase luminescence. AID 1259422. inhibition, % at 9.12 µM. 640,000 compounds, 1.4% hits; in the data active = inhibition above about 32%
FBW7 activator: human FBW7 E3 ligase activation, primary screen; AlphaScreen FBW7–phospho-cyclin E peptide binding, activator screen; normalized activity (activation), % at 26.1 µM; 650,000 compounds, 0.13% hits; AID 1259310; in the data active = normalized activity above about 1.9%;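 note: purified mutant Fbw7 with reduced substrate affinity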
Target sequence (Q969H0 whole entry, looked up): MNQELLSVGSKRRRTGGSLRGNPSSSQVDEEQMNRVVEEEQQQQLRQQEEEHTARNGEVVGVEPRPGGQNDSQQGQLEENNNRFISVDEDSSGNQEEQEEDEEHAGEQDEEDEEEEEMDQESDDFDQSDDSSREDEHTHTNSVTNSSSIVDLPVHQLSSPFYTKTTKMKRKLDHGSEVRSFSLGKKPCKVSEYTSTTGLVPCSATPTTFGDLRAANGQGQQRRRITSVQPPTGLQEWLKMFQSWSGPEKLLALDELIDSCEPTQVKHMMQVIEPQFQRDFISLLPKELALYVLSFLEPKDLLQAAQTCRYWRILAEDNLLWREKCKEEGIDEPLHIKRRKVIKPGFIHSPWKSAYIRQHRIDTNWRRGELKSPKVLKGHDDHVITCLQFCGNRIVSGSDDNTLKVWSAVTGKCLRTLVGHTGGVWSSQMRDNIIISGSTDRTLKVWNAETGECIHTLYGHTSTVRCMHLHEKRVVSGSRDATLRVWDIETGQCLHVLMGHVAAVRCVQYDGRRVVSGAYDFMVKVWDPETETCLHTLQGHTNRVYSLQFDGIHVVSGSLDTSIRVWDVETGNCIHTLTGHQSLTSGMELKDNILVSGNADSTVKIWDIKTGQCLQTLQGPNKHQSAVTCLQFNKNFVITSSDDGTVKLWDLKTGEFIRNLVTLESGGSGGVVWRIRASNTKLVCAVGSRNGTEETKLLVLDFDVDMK
Large screens that a line does not name were inactive.

CCCC[n+]1ccc(/C=C2\C=Cc3ccccc3N2CC)c2cc(C)ccc21	MITF inh 72.0, TEAD-YAP inh 92.1
COc1ccc(C2=CC(c3ccc(OC)c(OC)c3)n3ncnc3N2)cc1 (stereo not given)	TEAD-YAP inh 43
CC(=O)N1CCc2cc(S(=O)(=O)N[C@@H](Cc3ccccc3)C(=O)O)ccc21	none
CN1CC[C@H](Oc2ccnc(C(=O)Nc3ccc4[nH]ncc4c3)c2)C1	none
Cc1ccc(S(=O)(=O)Nc2ccccc2C(=O)Nc2nc(-c3cccs3)cs2)cc1	none
O=C(N/N=C/c1ccccc1)c1cccc(O)c1	TEAD-YAP inh 34
CCCNC(=O)c1cnn2c(C(F)(F)F)cc(-c3ccc(C)cc3)nc12	none
O=C(N/N=C/c1ccc([N+](=O)[O-])cc1)c1cccc(O)c1	TEAD-YAP inh 40
Cc1cc([N+](=O)[O-])nn1CC(=O)N(Cc1ccccc1)Cc1ccccc1	none
CCCNC(=O)CSc1ncnc2c1sc1nc3ccccc3cc12	none
CCN1/C(=C/c2cccc[n+]2C)C=Cc2ccccc21	TEAD-YAP inh 75.2
COc1ccccc1CCNC(=O)CSc1ccc(-n2nc(C)cc2C)nn1	none
COc1ccccc1C(=O)Nc1nnc(-c2ccc(F)cc2)o1	none
COc1ccc(Cn2c(SCC#N)nc3ccsc3c2=O)cc1	none
CCc1cccc2c(/C=N/NC(=O)c3n[nH]c(=O)c4ccccc34)c[nH]c12	TEAD-YAP inh 47
O=C(Cc1cccc(C(F)(F)F)c1)Nc1ccccc1	none
CCn1c2ccccc2c2cnc(N=CN(C)C)c(C#N)c21	TEAD-YAP inh 42
Cc1ccc(NC2=NCC(=O)N2C2CCCC2)cc1	TEAD-YAP inh 56
COc1ccc(CNC(=O)CCC2(Cc3ccc(Cl)cc3)CCC(=O)N2)cc1 (stereo not given)	none
c1ccc(-c2cn3c(ccc4ccccc43)n2)cc1	TEAD-YAP inh 85
O=C(Nc1ccc(Oc2ccccc2)cc1)c1ccc(F)c(S(=O)(=O)NC2CCCCCC2)c1	TEAD-YAP inh 50
CCc1nnc(SCC(=O)N2c3ccccc3Sc3ccccc32)n1N	none
COc1ccc(-c2csc(NC(=O)c3cc(C)nn3C)n2)cc1	TEAD-YAP inh 63
CCC(=O)c1ccc2c(c1)OCCO2	none
O=C(O)CCC(=O)Nc1nc2ccccc2[nH]1	none
O=C(/C=C/Nc1ccccc1F)c1cccs1	TEAD-YAP inh 38
COc1cc(CN2CCC3(C=Cc4ccccc43)CC2)cc2c1OCO2	none (no result: MITF inh, TEAD-YAP inh, FBW7 activator)
Cc1ccc(/C=C2\SC(=S)N(CCCC(=O)OCCN(C)C)C2=O)cc1	TEAD-YAP inh 92.8
CCCCOc1ccccc1/C=C1/C(=O)ON=C1c1ccccc1	MITF inh 68
COc1ccc(-c2ccc(N)cc2)cc1	none
O=[N+]([O-])c1cccc(S(=O)(=O)NCCc2cn3ccsc3n2)c1	FBW7 activator 6.2
COCC1CCCCN1C(=O)c1cc(COc2ccc3ncccc3c2)on1 (stereo not given)	TEAD-YAP inh 41.5
Nc1cc(C(=O)c2ccc(O)c(N)c2)ccc1O	none
Cc1n[nH]c(=O)nc1N/N=C/c1cc(Br)ccc1O	MITF inh 116.5, TEAD-YAP inh 76.0
Cc1nn(S(=O)(=O)N2CCCCCC2)c(C)c1Cl	none
CC1=CC2=NC(=O)/C(=C\c3ccc(OCCOc4cccc(C)c4)cc3)C(=N)N2O1	FBW7 activator 2.2
CCN(CC)CCn1nc2c3c(cccc3c1=O)-c1ccccc1-2	TEAD-YAP inh 81
COc1cc(Cl)c(CN2CCc3nnc(C(C)C)n3CC2)cc1OC	none
COc1ccccc1N1C(=O)/C(=C/c2ccc(Br)cc2)C=C1c1ccccc1	none
CCC(=O)NC(c1nnc2n1CCN(Cc1cc3c(cc1Cl)OCO3)CC2)C(C)C (stereo not given)	none
Cc1sc(NC(=O)c2ccco2)c(C2=CC(=O)N(c3ccccc3)C2=O)c1C	none
Fc1ccc(Nc2nccc(-c3cncc(N4CCOCC4)c3)n2)cc1	TEAD-YAP inh 67.9
CC1(C)CC(=O)c2cnc3c(-c4ccc(Cl)cc4)cnn3c2C1	TEAD-YAP inh 57
COC(=O)CCC(=O)Nc1ccc(-c2nc3ccc(C)cc3s2)cc1	TEAD-YAP inh 72
O=C(Nc1ccccc1)c1cccc(-c2csc3ccccc23)c1	none
Cc1cccc(C(C(=O)NC(C)(C)C)N(C(=O)c2csnn2)c2ccccc2)c1 (stereo not given)	none
CSC1=C(C#N)C(c2ccccc2C)C2=C(CCCC2=O)N1 (stereo not given)	TEAD-YAP inh 39.1
CC(C(=O)OCC(=O)c1ccc(Br)cc1)N1C(=O)C2C3CCC(C3)C2C1=O (stereo not given)	none
O=c1c(=O)n(Cc2cccc(Cl)c2)ccn1Cc1ccccc1	none
CCOc1cc(Br)cc(/C=N/NC(=O)Cc2ccccc2)c1O	none
Cc1ccc(CC(=O)Nc2ccncc2)cc1	TEAD-YAP inh 42
CC(C)[C@H]1CN(C)CCN1C(=O)CCc1nnc(-c2ccc(-c3ccccc3)cc2)o1	none
COc1cc(Nc2cc(Nc3ccccn3)nc(N)n2)cc(OC)c1OC	TEAD-YAP inh 44
CC(=NCCO)c1c(-c2ccccc2)[nH]n(-c2nc3ccccc3s2)c1=O	none
CN1CCN(c2ccc(-c3cccc(Cl)c3)cn2)CC1	TEAD-YAP inh 54
Cc1cc(C)cc(CN2CCN(c3ccc4c(c3)OCO4)C2=O)c1	none
CCN(C(C)=O)C1=C(N2CCCC2)C(=O)c2ccccc2C1=O	TEAD-YAP inh 84.3
CCOC(=O)c1cccc(NC(=O)COc2ccc(Cl)cc2Cl)c1	TEAD-YAP inh 81.3
Cc1cccc(N(C)c2ccnc3c(-c4cccc(N)c4)cnn23)c1	none
CCOC(=O)N1CCc2c(sc(NC(=O)/C=C/c3ccccc3)c2C(N)=O)C1	TEAD-YAP inh 40
OCCN1CCN(c2ccc(N=Cc3cc(Br)ccc3O)cc2)CC1	none
CCOCCC(=O)Nc1ccc2c(c1)OCCO2	TEAD-YAP inh 39.1
CCCCn1c(SCC(N)=O)nc2ccccc2c1=O	none
Oc1ccccc1/C=N/Nc1ccc(Cl)nn1	MITF inh 51, TEAD-YAP inh 72
CCCOc1ccc2nc(NC(=O)OC)[nH]c2c1	TEAD-YAP inh 34
